# Screening data deposited in PubChem by National Center for Advancing Translational Sciences (NCATS).
# Tau fibril ThT – inhibitors of human tau fibril formation, thioflavin T binding. Potency, µM (top dose mostly 57.4 µM), for inactives: at the highest dose activity, negative = inhibition, most hits filed as inhibitors. recombinant tau K18 P301L, heparin-induced fibrillization, ThT fluorescence. P10636. 2.1% of 270,000 active; further: potency means the concentration at half of the fitted maximal effect; nearly all actives have a fitted effect of over 55% in size
# Target sequence (P10636 561-689 P618L limits assumed): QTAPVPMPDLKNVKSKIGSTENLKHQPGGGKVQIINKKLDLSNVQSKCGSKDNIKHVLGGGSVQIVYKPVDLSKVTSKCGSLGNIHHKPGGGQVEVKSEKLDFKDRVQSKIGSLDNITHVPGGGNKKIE
#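 Recombinant human tau K18 fragment […] carrying P301L, 15 uM unlabeled plus 0.24 uM Alexa 594-labeled, was fibrillized with 20 uM heparin in 100 mM sodium acetate pH 7 for 6 hr at 37 C; 30 uM ThT fluorescence read after 1 hr.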
# TexasRed fluor – Texas Red fluorescence interference in TRb-SRC2 counter-screen; TRb/SRC2 Texas Red total fluorescence interference; Potency, µM (top dose mostly 106 µM), without a hit: at the top dose fluorescence change, negative = quenching; 0.29% of 280,000 active; active means well fitted curve in either direction with a large enough effect; inconclusive means small, poorly fitted or top-dose-only effect; further: potency means the concentration at half of the fitted maximal effect
#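 Human TRb ligand-binding domain at 0.6 uM with 20 nM Texas Red SRC2 peptide in Tris buffer containing 1 uM T3 and 5% DMSO, incubated with compound 5 h at ambient temperature. Total fluorescence (555/632 nm) calculated as parallel + 2 × perpendicular.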
# Tau fibril FP – blocks human tau fibril formation measured by polarization; P10636; K18 P301L tau heparin fibrillization, Alexa594 FP, 6 h; Potency, µM (series often up to 57.7 µM), inactives show at the top dose activity, negative = inhibition, usual class: inhibitors; 0.39% of 280,000 active; AID 1468; further: potency means the concentration at half of the fitted maximal effect; nearly all actives have a fitted effect of over 55% in size
#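 Read-out: fluorescence polarization of Alexa 594-labeled tau (0.24 uM), 555 nm excitation, 632 nm emission. Mixtures held 15 uM unlabeled K18 P301L, compound and 20 uM heparin, pH 7 acetate buffer, incubated 6 hr at 37 C.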
# TRb SRC2 PPI – inhibitors of human thyroid hormone receptor beta-SRC2 interaction. 0.065% of 280,000 active. P10828. TRbeta-SRC2 peptide binding, fluorescence polarization; receptor liganded with 1 µM T3. AID 1469. Potency, µM (highest dose often 106 µM), without a hit: at the top dose activity change, negative = inhibition, most hits filed as inhibitors;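 further: potency means the concentration at half of the fitted maximal effect; plate controls were bound peptide for no effect and peptide without receptor for full effect; nearly all actives have a fitted effect of over 50% in size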
# Target sequence (P10828 whole entry, looked up): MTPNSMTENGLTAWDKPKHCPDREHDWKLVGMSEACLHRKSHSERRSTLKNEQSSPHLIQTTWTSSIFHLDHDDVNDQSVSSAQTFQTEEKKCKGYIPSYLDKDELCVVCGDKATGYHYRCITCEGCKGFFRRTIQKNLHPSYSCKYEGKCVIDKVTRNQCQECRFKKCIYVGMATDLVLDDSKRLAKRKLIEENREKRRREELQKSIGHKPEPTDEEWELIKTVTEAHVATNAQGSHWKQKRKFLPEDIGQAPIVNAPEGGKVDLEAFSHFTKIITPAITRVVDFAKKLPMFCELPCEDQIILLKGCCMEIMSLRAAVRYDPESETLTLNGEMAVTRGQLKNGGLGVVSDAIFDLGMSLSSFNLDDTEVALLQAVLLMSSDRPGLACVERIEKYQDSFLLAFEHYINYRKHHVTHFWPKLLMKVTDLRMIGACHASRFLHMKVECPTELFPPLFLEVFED
#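 Binding of a 20-amino-acid Texas Red SRC2 peptide (20 nM) to TRb ligand-binding domain (0.6 uM) with agonist T3 at 1 uM was followed by fluorescence polarization after a 5 hr room-temperature incubation.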
# PNC inhibitor – inhibitors of perinucleolar compartment assembly | activity change (PNC), negative = inhibition, % at 10 µM | PC3M PTB-GFP, PNC prevalence imaging, 16 h; active compounds read low | 3.1% of 140,000 active | AID 2417;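 active means readout at or below -70, meaning at least 70% loss of cells showing the perinucleolar compartment, a nuclear body marking cancer cells; inconclusive means readout between -30 and a set limit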;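 further: plate controls were DMSO wells for no effect and camptothecin positive control wells for full effect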
#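 Read-out is percentage of cells bearing a perinucleolar compartment, from automated 20x imaging of fixed, Hoechst-stained PC3M PTB-GFP cells. Cells were seeded 4 h, then exposed 16 h to compound (23 nl of library stock) in duplicate plates.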
# Tau fluor cs – counter-screen for tau fibril formation inhibitors; tau K18 P301L Alexa594 fluorescence, heparin fibrillization; Potency, µM (top dose mostly 57.7 µM), for the others: top-dose activity change, negative = decrease; 0.93% of 280,000 active; further: potency means the concentration at half of the fitted maximal effect; nearly all actives have a fitted effect of over 55% in size
#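 Human tau K18 P301L (15 uM unlabeled, 0.24 uM Alexa 594-labeled) in 100 mM sodium acetate pH 7 with 20 uM heparin, 6 hr at 37 C. ThT 30 uM added, 1 hr ambient; Alexa 594 FP and total fluorescence read at 555/632 nm.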
# An asterisk follows results filed as active; ? = inconclusive; . = no result given; [ ] = dose if it differs, or a comment. This is a sample that favours compounds with a hit; in the whole collection about 4.6% have one here. Unless noted, the call rests on the fitted dose curve; in most records, active means well fitted curve in the direction sought with a large enough effect; inconclusive means small, poorly fitted or top-dose-only effect, or another doubt; inactive means no such curve, though single readings can be large; an effect the other way counts as inactive or inconclusive. Unless noted, on the % scale 0 is the no-effect control and ±100 the full control effect.
SMILES,Tau fibril ThT,TexasRed fluor,Tau fibril FP,TRb SRC2 PPI,PNC inhibitor,Tau fluor cs
O=C(CSc1nc2ccccc2c(=O)n1-c1ccc(F)cc1F)c1c[nH]c2ccccc12,?,1%,28µM*,5%,138,?
NC(=O)CC(NC(=O)c1ccccc1)c1ccc(NCCOc2ccccc2)c([N+](=O)[O-])c1 (stereo not given),13µM*,-1%,5%,8%,.,-15%
C/C(=N\Nc1ccc2nncn2n1)c1ccc(Cl)s1,-18%,-2%,1%,-8%,.,-19%
c1cc2c(cc1Nc1nc(-c3ccc4c(c3)OCO4)cs1)OCCO2,3.2µM*,3%,7%,10%,?,8.9µM*[quencher]
CN(C)c1ccc(/C=C/c2cc[n+]([O-])cc2)cc1,?,-2%,3%,5%,?,-8%
CC(=O)NN1C(=O)/C(=C\c2ccc(Br)o2)SC1=S,25µM*,8%,11%,5%,26,-25%
Fc1cccc(-c2cc3nc4c(c(N5CCOCC5)n3n2)CCCC4)c1,-14%,1%,3%,3%,-91*,-5%
CCCc1nn2c(=O)cc(COC(=O)c3ccccc3NC(=O)c3cccs3)nc2s1,4%,-1%,1%,1%,.,3%
CCN(CC)S(=O)(=O)c1cccc(NC(=O)C2SC(=Nc3ccc(C)cc3C)C(C(=O)NC(C)COC)=C2N)c1 (stereo not given),-14%,0%,0%,-13%,16,25µM*[quencher]
Cc1ccc(NC(=O)C2CCCN(S(=O)(=O)c3ccc(C)cc3)C2)cc1 (stereo not given),8%,2%,-6%,2%,.,-10%
CN(C)c1nc(N/N=C/c2c[nH]c3ccccc23)nc(N2CCOCC2)n1,?,1%,15%,6%,.,-17%
COc1ccc(CC(=O)Nc2ccc(S(=O)(=O)N(C)C)cc2)cc1OC,-2%,1%,-5%,-5%,17,-3%
CCCCNC(=O)CSc1nc2ccccc2n1S(=O)(=O)c1ccc(Br)cc1,-10%,-6%,0%,2%,-2,-10%
Cc1ccsc1C=C1C(=O)c2ccccc2C1=O,14µM*,-8%,-2%,-2%,?,?
O=C(CCCOc1ccc(Cl)cc1)N1CCCCCC1,2%,-2%,1%,2%,-99*,-1%
Clc1cccc(Nc2ncnc3c2nc2n3CCCCC2)c1,-5%,?,6%,0%,.,-10%
COc1ccccc1N1CCN(c2ccc([N+](=O)[O-])cc2Cl)CC1,8.9µM*,-1%,1%,11%,?,?
CCNC(=S)NS(=O)(=O)c1ccc(C)cc1,1%,4%,4%,-6%,-85*,4%
COc1cc(CC(=O)OCC(=O)Nc2cc([N+](=O)[O-])ccc2F)cc(OC)c1OC,-1%,1000µM*[quencher],13%,-26%[53 µM],-4,-5%
CCc1ccc(OCC(=O)N(C)C)c(Br)c1,6%,-3%,3%,5%,?,9%
O=C(c1ccco1)N1CCN(C(=O)C2CCCO2)CC1 (stereo not given),-6%,-1%,4%,-5%,-100*,4%
O=S(=O)(c1cc(Cl)ccc1Cl)N1CCCCC1,-1%,-2%,-5%,-11%,?,1%
O=c1[nH]c2ccc(Br)cc2c(-c2ccccc2)c1CN1CCOCC1,22µM*,-5%,?,1%,-90*,-18%
CCn1cc(S(=O)(=O)c2ccccc2)c(=O)c2cc(F)c(N3CCN(c4ccccc4)CC3)cc21,8%,56µM*[quencher],-5%,?,.,1%
Cc1ccccc1-c1ccnc2c(-c3ccc(F)cc3)c(C)nn12,?,11µM*[quencher],-4%,-17%,.,?
SMILES,Tau fibril ThT,TexasRed fluor,Tau fibril FP,TRb SRC2 PPI,PNC inhibitor,Tau fluor cs
NS(=O)(=O)c1ccc(N=Nc2ccc(=O)[nH]c2O)cc1,16µM*,-4%,-22%,5%,.,-16%
COCCN1CCc2[nH]c(=S)[nH]c(=O)c2C1,-9%,-38%,1%,0%,71,-6%
CCCC(=O)Nc1nc(C)c(-c2csc(Nc3ccccc3C)n2)s1,?,-1%,?,-1%,68,-26%
CS(=O)(=O)c1ccc2nc(NC(=O)c3ccc(NS(=O)(=O)c4ccc(F)c(F)c4)cc3)sc2c1,.,-6%,?,16%,.,?
Nc1c(C(=O)c2ccccc2)sc(Nc2ccc(Cl)c(Cl)c2)c1C(=O)Nc1ccccc1,20µM*,-1%,-13%,8%,.,?
O=C(N/N=C/c1c[nH]c2ccc(Br)cc12)c1ccccn1,?,-6%,4%,-2%,.,-24%
COc1cccc(Oc2cn[nH]c2-c2ccc(O)cc2O)c1,-9%,-1%,?,6%,-86*,?
Cc1nn2c(-c3cccnc3)ccnc2c1-c1ccccc1,?,-3%,-1%,-4%,-22,-8%
O=[N+]([O-])c1ccc(-c2ccc(/C=N/c3c(-c4ccco4)nc4ccccn34)o2)cc1,2.8µM*,1%,0%,4%,6,?
Cc1cc(=O)oc2ccc(OCC(=O)NCc3ccco3)cc12,-10%,2%,-2%,-10%,-16,-6%
CCOc1ccc(NC(=S)NNc2ccnc3cc(Cl)ccc23)cc1,13µM*,-1%,-4%,-7%,.,?
Cc1ccc(C(=O)c2ccc([N+](=O)[O-])cc2)cc1,-7%,1%,2%,-8%,45,-12%
CCOc1ccc(NC(=S)NCc2ccc3[nH]c(C)cc3c2)cc1,?,-1%,?,-1%,.,20µM*[quencher]
Oc1csc(Cc2nc(-c3ccc4ccccc4c3)cs2)n1,3.5µM*,-4%,4%,1%,?,13µM*[quencher]
N#Cc1cccc(N=c2ssnc2Cl)c1,11µM*,-5%,?,-7%,.,-18%
CN=c1scc(C)n1/N=C/c1ccc(O)cc1O,16µM*,-15%,11%,-9%,56,?
CN(CC(=O)NCCc1ccc(F)cc1)Cc1cccs1,-8%,-4%,4%,3%,.,-7%
COc1cccc(OCC(O)CN(CCO)Cc2ccccc2)c1 (stereo not given),-7%,0%,-4%,-8%,?,-9%
Cc1ccc2nc(-c3c[nH]c4ccccc34)c(Nc3ccc(F)cc3)n2c1,-11%,1%,?,-8%,.,5µM*[quencher]
